A short description of experiment [1]: anti-His antibody binders, primary screen, artefact control for SMM control protein annotation, biochemical, small-molecule microarray, 635 nm fluorescence (AID 1128).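 Further: score merges feature fluorescence with signal-to-noise for each printed compound spot.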 The following applies: anti-His Alexa647 antibody binding, higher = more signal.
The subject of experiment [2] is Human papillomavirus type 1a E7 protein (residues 1-88). Kind of experiment: HPV1a E7 small-molecule binders, primary screen, biochemical, small-molecule microarray, residues 1-88, 635 nm (AID 1129). The note with it: small-molecule microarray binding, fluorescence 635 nm; higher = more signal.
The target in experiment [3] is Focal adhesion kinase 1 (Homo sapiens) (UniProt Q05397). Put plainly: small-molecule microarray binders of FAK, primary screen, biochemical, 635/667 nm fluorescence, BSA, DTT (AID 1130).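 Further: composite of spot emission at 667 nm and signal to noise over triplicate slides.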 The note with it: PTK2 binding, 635 nm fluorescence, higher = more signal.
In experiment [4] the test system is Fibrinogen (Alexa647-labelled). Kind of experiment: fibrinogen binders on compound microarrays, profiling panel, artefact control for SMM control-protein annotation, biochemical, small-molecule microarray, 635/667 nm fluorescence (AID 1131).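 Further: z-score merges 667 nm fluorescence with per-spot signal-to-noise over triplicate slides.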 The note with it: fibrinogen-A647 binding fluorescence, higher = more signal.
The target in experiment [5] is Follistatin (Homo sapiens) (UniProt P19883). Kind of experiment: follistatin binders on small-molecule microarrays, primary screen, biochemical, small-molecule microarray, 635/667 nm fluorescence (AID 1132). The following applies: FST binding, 635 nm fluorescence, higher = more signal.
Experiment [6] has as its target Fibroblast growth factor 2 (Homo sapiens) (UniProt P09038). Put plainly: FGF2 binders on small-molecule microarrays, primary screen, biochemical, small-molecule microarray, 635/667 nm fluorescence (AID 1133). The following applies: small-molecule microarray binding, FGF2, fluorescence 635/667; higher = more signal.
The nature of experiment [7]: mitochondrial membrane potential change in A549 cells, profiling panel, cell-based, JC-1 fluorescence, basal, 24 h, 100 nL (AID 1138).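 Further: A549 lung adenocarcinoma cells under basal conditions with no added stimulus; test concentration not given here.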 The note with it: higher = more signal.
The subject of a further experiment is Lefty1. Kind of experiment: Lefty1 binders on small-molecule microarrays, primary screen, biochemical, small-molecule microarray, 635/667 nm fluorescence (AID 1139). The note with it: small-molecule microarray binding, fluorescence 635/667; higher = more signal.
The test system of experiment [8] is wheat germ agglutinin (Triticum aestivum), Alexa647-labelled. Kind of experiment: wheat germ agglutinin binders on compound microarrays, profiling panel, artefact control for SMM control-protein annotation, biochemical, small-molecule microarray, 635/667 nm fluorescence (AID 1140).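 Further: score merges 667 nm feature emission with signal to noise over triplicate slides.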 The note with it: WGA-A647 binding, 635 nm fluorescence, higher = more signal.
The target in experiment [9] is Luciferin 4-monooxygenase (Photinus pyralis) (UniProt P08659). Kind of experiment: firefly luciferase enzyme inhibitors, primary screen, biochemical, luminescence, purified enzyme, 2006 set (AID 1141).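 Further: cell-free assay with purified firefly luciferase at 100 ng per well in PBS; test concentration not given here.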 The following applies: SteadyGlo luminescence, 30 min, higher = more signal, called active from +8 up or from −8 down.
In experiment [10] the test system is Wnt5a (protein binding on small-molecule microarray). Kind of experiment: Wnt5a binders on small-molecule microarray, primary screen, biophysical, 635/667 nm fluorescence (AID 1142).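 Further: fluorescence read at 667 nm with signal to noise per printed feature.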 The note with it: 635 nm fluorescence, higher = more signal.
The nature of experiment [11]: cell viability in Huh7 cells, primary screen, cytotoxicity control for HCV replication inhibitor project, CellTiter-Glo luminescence, basal, 48 h (AID 1143).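 Further: Huh7 hepatoma cells carrying a hepatitis C replication reporter with no stimulus; test concentration not given here.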 The note with it: Huh7 HCV replicon, higher = more signal, called active from +8 up or from −8 down. (Cellular ATP, detected with luciferase, serves as a proxy for viable cell number.)
Experiment [12] in a line: P. aeruginosa biofilm formation inhibitors, primary screen, PAO1 strain, BacTiter-Glo luminescence, LB-PBS (AID 1144). The note with it: 12 h, higher = more signal.
The nature of experiment [13]: CREB reporter modulators without forskolin, primary screen, cell-based, PC12, CRE-LacZ reporter, unstimulated (AID 1145). The following applies: no forskolin, luminescence, 4.5 h, higher = more signal, called active from +8 up or from −8 down.
A short description of experiment [14]: CREB reporter modulators under forskolin, primary screen, cell-based, PC12, CRE-LacZ reporter, forskolin-stimulated (AID 1146).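 Further: PC12 cells with 6xCRE LacZ reporter stimulated by forskolin 10 µM; beta-galactosidase reporter signal reflecting CREB driven transcription.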 The following applies: luminescence, 4.5 h, higher = more signal, called active from +8 up or from −8 down.
Experiment [15] deals with Streptavidin (Streptomyces avidinii) (UniProt P22629). Put plainly: streptavidin binders on small-molecule microarray, primary screen, artefact control for SMM compound annotation, biophysical, 635/667 nm fluorescence (AID 1147).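 Further: signal reflects streptavidin binding to arrayed compounds as a control protein.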 The note with it: streptavidin binding, higher = more signal.
Experiment [16] is described as follows: small-molecule binders of probe aInhba, primary screen, biochemical, small-molecule microarray, 635/667 nm fluorescence (AID 1148).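 Further: score merges 667nm spot fluorescence with signal-to-noise for antibody binding to printed compounds.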 The note with it: higher = more signal.
The target in experiment [17] is Torsin-1A (Homo sapiens) (UniProt O14656). Kind of experiment: torsin A binders from cell lysate, primary screen, small-molecule microarray, wild-type, 635/667 nm (AID 1149). The note with it: COS7 hTOR1A-WT lysate, 635 nm fluorescence, higher = more signal.
Experiment [18] has the same target. Kind of experiment: small-molecule binders of mutant TOR1A in lysate, primary screen, cell lysate, small-molecule microarray, COS7 lysate, 635/667 nm fluorescence (AID 1150).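 Further: score pools 667 nm emission and signal to noise measuring lysate protein binding.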 The following applies: COS7 hTOR1A mutant lysate, 635 nm fluorescence, higher = more signal.
Experiment [19] relates to Sonic hedgehog protein (Shh). Put plainly: small-molecule binders of Shh protein, primary screen, biochemical, small-molecule microarray, 635/667 nm fluorescence (AID 1151).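 Further: Shh protein binding to compounds spotted on small-molecule microarray slides; score combines spot fluorescence intensity with signal-to-noise across triplicate slides.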 The note with it: small-molecule microarray binding, 635 nm fluorescence; higher = more signal.

The source made the active and inactive calls. Unless noted, how the calls were made is not given here.

Sequence of Follistatin (Homo sapiens) (P19883 whole entry, looked up): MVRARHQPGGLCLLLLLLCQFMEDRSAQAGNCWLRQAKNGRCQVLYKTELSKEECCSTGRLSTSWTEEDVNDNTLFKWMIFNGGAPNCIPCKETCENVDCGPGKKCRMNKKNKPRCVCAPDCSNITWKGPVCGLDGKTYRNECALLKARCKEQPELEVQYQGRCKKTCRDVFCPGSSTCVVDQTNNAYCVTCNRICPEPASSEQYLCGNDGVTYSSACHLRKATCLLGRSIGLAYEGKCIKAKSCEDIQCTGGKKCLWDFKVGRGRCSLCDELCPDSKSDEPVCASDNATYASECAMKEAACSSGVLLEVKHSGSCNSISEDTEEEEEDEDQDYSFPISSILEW
Sequence of Streptavidin (Streptomyces avidinii) (P22629 whole entry, looked up): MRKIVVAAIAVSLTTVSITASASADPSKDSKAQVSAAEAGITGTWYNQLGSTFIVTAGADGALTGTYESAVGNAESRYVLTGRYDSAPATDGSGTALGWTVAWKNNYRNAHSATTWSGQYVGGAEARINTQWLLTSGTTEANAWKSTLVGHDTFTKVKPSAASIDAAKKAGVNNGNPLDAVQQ
Sequence of Luciferin 4-monooxygenase (Photinus pyralis) (P08659 whole entry, looked up): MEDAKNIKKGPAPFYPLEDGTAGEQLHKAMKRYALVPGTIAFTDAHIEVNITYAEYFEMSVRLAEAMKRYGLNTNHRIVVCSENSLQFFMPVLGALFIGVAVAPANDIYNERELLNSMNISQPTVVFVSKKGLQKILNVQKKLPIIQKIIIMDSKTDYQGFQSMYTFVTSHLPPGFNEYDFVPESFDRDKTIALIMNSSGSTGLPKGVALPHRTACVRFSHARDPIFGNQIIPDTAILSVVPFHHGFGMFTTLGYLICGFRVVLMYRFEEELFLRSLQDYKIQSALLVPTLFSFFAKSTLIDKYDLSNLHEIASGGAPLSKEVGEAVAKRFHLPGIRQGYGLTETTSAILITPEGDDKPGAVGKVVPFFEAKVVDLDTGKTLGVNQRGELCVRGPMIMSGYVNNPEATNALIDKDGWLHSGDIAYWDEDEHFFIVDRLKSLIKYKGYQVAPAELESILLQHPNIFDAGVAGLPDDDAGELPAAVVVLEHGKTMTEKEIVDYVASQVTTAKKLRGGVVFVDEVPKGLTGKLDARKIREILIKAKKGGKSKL
Sequence of Focal adhesion kinase 1 (Homo sapiens) (Q05397 whole entry, looked up): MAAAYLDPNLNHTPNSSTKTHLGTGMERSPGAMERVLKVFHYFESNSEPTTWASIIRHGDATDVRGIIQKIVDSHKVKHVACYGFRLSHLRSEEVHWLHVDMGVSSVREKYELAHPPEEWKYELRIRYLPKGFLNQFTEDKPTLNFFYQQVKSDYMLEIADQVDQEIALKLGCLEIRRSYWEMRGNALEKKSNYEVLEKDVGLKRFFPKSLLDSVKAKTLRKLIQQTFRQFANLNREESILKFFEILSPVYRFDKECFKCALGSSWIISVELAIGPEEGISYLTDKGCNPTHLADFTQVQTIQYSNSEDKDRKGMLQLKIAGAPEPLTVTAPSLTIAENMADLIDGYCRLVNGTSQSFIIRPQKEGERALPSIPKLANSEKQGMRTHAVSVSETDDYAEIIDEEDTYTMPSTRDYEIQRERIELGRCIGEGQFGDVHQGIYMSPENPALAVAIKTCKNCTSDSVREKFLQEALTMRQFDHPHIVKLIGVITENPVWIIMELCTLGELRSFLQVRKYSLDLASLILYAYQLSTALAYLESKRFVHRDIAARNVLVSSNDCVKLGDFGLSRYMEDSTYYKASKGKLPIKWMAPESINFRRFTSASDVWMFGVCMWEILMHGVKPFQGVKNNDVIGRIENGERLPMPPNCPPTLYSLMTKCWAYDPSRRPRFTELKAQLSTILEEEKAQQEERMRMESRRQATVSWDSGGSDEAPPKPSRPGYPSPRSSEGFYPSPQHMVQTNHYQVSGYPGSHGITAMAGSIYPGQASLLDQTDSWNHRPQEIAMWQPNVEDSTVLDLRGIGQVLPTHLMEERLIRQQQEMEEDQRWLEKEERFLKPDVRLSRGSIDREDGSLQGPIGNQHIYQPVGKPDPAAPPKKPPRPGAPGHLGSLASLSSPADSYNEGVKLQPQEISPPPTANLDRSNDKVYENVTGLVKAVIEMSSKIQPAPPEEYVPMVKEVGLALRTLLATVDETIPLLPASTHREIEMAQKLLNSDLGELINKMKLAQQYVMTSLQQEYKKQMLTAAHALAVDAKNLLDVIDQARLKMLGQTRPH
Sequence of Torsin-1A (Homo sapiens) (O14656 whole entry, looked up): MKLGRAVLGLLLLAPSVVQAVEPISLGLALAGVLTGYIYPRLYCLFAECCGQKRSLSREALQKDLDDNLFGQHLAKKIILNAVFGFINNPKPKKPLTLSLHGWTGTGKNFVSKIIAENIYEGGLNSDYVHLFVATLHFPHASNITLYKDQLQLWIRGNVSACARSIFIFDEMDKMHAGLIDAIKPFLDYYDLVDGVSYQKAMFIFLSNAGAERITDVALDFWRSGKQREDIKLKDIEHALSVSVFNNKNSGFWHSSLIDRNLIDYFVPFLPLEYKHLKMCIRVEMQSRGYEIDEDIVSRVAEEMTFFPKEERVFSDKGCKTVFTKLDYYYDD
Sequence of Fibroblast growth factor 2 (Homo sapiens) (P09038 whole entry, looked up): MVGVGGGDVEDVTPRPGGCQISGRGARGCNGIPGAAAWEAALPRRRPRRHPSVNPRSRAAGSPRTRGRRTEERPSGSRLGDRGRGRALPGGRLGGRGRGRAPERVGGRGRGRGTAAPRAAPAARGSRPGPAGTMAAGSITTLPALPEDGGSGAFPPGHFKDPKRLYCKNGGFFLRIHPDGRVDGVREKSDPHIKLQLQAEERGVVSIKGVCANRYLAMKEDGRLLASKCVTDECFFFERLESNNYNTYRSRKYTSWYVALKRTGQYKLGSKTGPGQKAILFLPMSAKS

For `CC(C)C(O)C1C=CC2C(=O)N(C)C(=O)C2N1N1CCCCC1` (stereo not given), the composite z-score in experiment [1] is -0.0134; in experiment [2] it was 1.11; in [3] it was 0.776; in experiment [4] it was 0.447; in experiment [5] it was 0.336; in [6] it was 0.329. Also, the composite z-score in the experiment with Lefty1 is -0.146; in experiment [8], 0.763; in experiment [10], -0.0226; in [15] it was 0.482; in [16], -0.0704; with Torsin-1A (Homo sapiens) [17], -0.0881. Besides, the composite z-score with Torsin-1A (Homo sapiens) [18] worked out at 1.29; in experiment [19] it was 0.192. Besides, the z-score in experiment [7] is -0.115; in experiment [9], -0.686 (inactive); in experiment [11] it was 0.788 (inactive); in experiment [12] it was -0.775 (inactive); in experiment [13] it was -0.133 (inactive); in experiment [14], 0.0399 (inactive).
For the compound `Cc1ccc(S[C@]2(C(=O)NCC(C)C)CC(=O)N(Cc3ccccc3)[C@@H]2c2ccc(CO)cc2)cc1`, the composite z-score in experiment [1] was -0.549; in experiment [2], -0.467; in experiment [3] it was -0.0956; in [4], -1.2; in [5], -0.795; in experiment [6] it was -0.42. In addition, the composite z-score in the experiment with Lefty1 was -1.4; in experiment [8] it was -0.282; in experiment [10], -0.405; in experiment [15] it was -0.987; in experiment [16] it was -0.152; in the experiment with Torsin-1A (Homo sapiens) [17], -0.258. Further, the values for the composite z-score (with Torsin-1A (Homo sapiens) [18]; in experiment [19]) were -0.293 and -1.45, respectively. The z-score is -0.254 in [7]; -0.766 (inactive) in experiment [9]; -1.13 (inactive) in experiment [11]; 0.459 (inactive) in experiment [12]; -0.179 (inactive) in [13]; 0.98 (inactive) in experiment [14].
`COc1ccc(C#Cc2ccc3c(c2)[C@]2(C(=O)N3)[C@H](C(=O)N3CCc4cc(OC)c(OC)cc4C3)[C@H]3C(=O)O[C@H](c4ccccc4)[C@H](c4ccccc4)N3[C@@H]2c2ccc(OCCO)cc2)cc1`: the composite z-score in [1] came to 0.441; in experiment [2], 1.2; in [3], 1.1; in experiment [4], 0.821; in experiment [5], 1.21; in experiment [6], 1.24. Further, the composite z-score amounted to 0.941 in the experiment with Lefty1; 1.17 in experiment [8]; 0.665 in [10]; 1 in [15]; 0.136 in experiment [16]; 0.947 with Torsin-1A (Homo sapiens) [17]. In addition, the composite z-score with Torsin-1A (Homo sapiens) [18] came out at 0.488; in experiment [19], 1.88. Further, the z-score was -1.09 in experiment [7]; -0.297 (inactive) in experiment [9]; -0.763 (inactive) in experiment [11]; -0.745 (inactive) in experiment [12]; -0.258 (inactive) in experiment [13]; -0.166 (inactive) in experiment [14].
With `OCCCc1cc[n+](Cc2cccc(OC(F)(F)F)c2)cc1`, the composite z-score in [1] was found to be 1.62; in [2], 1.01; in experiment [3], 0.917; in [4], 0.315; in experiment [5] it was 1.18; in experiment [6] it was 0.58. Further, the composite z-score with Lefty1 is 0.714; in [8], 0.889; in experiment [10], 0.012; in [15], 0.274; in experiment [16] it was -0.0538; with Torsin-1A (Homo sapiens) [17], 1.03. Further, the composite z-score with Torsin-1A (Homo sapiens) [18] was determined as 1.59; in experiment [19], 1.82. The z-score in experiment [7] was -0.672; in experiment [9], 1.14 (inactive); in [11], -1.79 (inactive); in experiment [12], -0.781 (inactive); in [13] it was -0.374 (inactive); in [14], 1.69 (inactive).
On to `COc1ccc(C#Cc2ccc3c(c2)[C@]2(C(=O)N3)[C@H](c3ccc(OCCO)cc3)N3[C@H](c4ccccc4)[C@H](c4ccccc4)OC(=O)[C@H]3[C@@H]2C(=O)Nc2nc3ccccc3s2)cc1`, for which the composite z-score in [1] worked out at 0.842; in experiment [2], 1.17; in [3], 0.862; in experiment [4], 0.88; in experiment [5], 1.3; in experiment [6] it was 1.28. Besides, the composite z-score with Lefty1 was 1.57; in experiment [8], 0.764; in experiment [10], 0.603; in [15] it was 1.07; in experiment [16], 0.143; with Torsin-1A (Homo sapiens) [17], 1.15. In addition, the composite z-score is 0.564 with Torsin-1A (Homo sapiens) [18] and 1 in experiment [19]. Further, the z-score in experiment [7] was -2.06; in experiment [9], -3.84 (inactive); in [11] it was -2.92 (inactive); in experiment [12] it was -1.54 (inactive); in experiment [13], 0.918 (inactive); in experiment [14], -0.203 (inactive).

Values taken from PubChem BioAssay.
